Shown are actives, neighbours in structure and some others; about 6% of the full set was active somewhere.
Tau FP inhib: qHTS for Inhibitors of Tau Fibril Formation, Fluorescence Polarization; Microtubule-associated protein tau (Homo sapiens), P10636; K18 P301L tau heparin fibrillization, Alexa594 FP, 6 h; Potency, µM (doses to about 57.7 µM), inactives show at the top dose activity, negative = inhibition, hits mostly inhibitors; 280,000 tested, 0.39% active; AID 1468, 2008; also: nearly all actives have a fitted effect of over 55% in size
Target sequence (P10636 561-689 P618L limits assumed): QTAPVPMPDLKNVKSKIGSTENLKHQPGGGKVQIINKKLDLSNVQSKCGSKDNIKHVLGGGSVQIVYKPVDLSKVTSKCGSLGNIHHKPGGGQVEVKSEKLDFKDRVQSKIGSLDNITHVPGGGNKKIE
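Human tau K18 […] P301L fragment, 15 uM unlabeled plus 0.24 uM Alexa 594-labeled tau (final), with compound and 20 uM heparin in 100 mM sodium acetate pH 7; 6 hr at 37 C, then Alexa 594 FP read.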
Tau fluor cs: Counterscreen qHTS for Inhibitors of Tau Fibril Formation, Fluorescence Polarization. tau K18 P301L Alexa594 fluorescence, heparin fibrillization. Potency, µM (titrated, usually from 57.7 µM), for the others: at the top dose activity change, negative = decrease. 280,000 tested, 0.93% active; also: nearly all actives have a fitted effect of over 55% in size
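Human tau K18 P301L (15 uM unlabeled, 0.24 uM Alexa 594-labeled) in 100 mM sodium acetate pH 7 with 20 uM heparin, 6 hr at 37 C. ThT 30 uM added, 1 hr ambient; Alexa 594 FP and total fluorescence read at 555/632 nm.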
Sfp inh: qHTS Assay for Inhibitors of Bacillus subtilis Sfp phosphopantetheinyl transferase (PPTase); Potency, µM, without a hit: largest response in the series, negative = inhibition, usual class: inhibitors; Biochemical Sfp PPTase activity, qHTS; 310,000 tested, 3.5% active;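 also: the enzyme is Sfp with the accession as filed and its product quenches rhodamine fluorescence; 0% = enzyme reaction without inhibitor and -100% = no enzyme wells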
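Step 1, compound plus 15 nM Sfp-PPTase, 15 min, room temperature. Step 2, add rhodamine-CoA (5 uM) and BHQ-2-YbbR (12.5 uM). Step 3, read 525/598 nm fluorescence at 0 and 30 min.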
VDR inhibitor: Inhibitors of the vitamin D receptor (VDR): qHTS; Vitamin D3 receptor (Homo sapiens), P11473; AID 504847, 2011; Potency, µM, for inactives: max response, negative = inhibition, actives largely listed as inhibitors; VDR-SRC2-3 peptide fluorescence polarization, 2 h; 400,000 tested, 0.93% active
Target sequence (P11473 whole entry, looked up): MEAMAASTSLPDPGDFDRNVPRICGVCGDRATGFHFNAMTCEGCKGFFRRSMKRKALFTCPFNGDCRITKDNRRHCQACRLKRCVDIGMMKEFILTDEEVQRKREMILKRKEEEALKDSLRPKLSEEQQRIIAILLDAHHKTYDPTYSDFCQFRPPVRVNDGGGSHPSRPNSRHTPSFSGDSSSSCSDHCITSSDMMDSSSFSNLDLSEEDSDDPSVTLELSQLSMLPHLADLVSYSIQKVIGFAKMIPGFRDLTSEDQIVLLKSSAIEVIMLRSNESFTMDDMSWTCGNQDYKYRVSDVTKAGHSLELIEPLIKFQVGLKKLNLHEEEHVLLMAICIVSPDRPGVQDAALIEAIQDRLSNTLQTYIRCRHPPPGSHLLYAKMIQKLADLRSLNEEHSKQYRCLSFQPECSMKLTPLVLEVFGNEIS
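Fluorescence polarization assay of small-molecule disruption of VDR binding to coregulator peptide SRC2-3. Compounds and controls pin-transferred, then read after 2 h incubation at ambient room temperature.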
Tau fibril ThT: qHTS for Inhibitors of Tau Fibril Formation, Thioflavin T Binding | Potency, µM (titrated, usually from 57.4 µM), inactives show at the top dose activity, negative = inhibition, most hits filed as inhibitors | Microtubule-associated protein tau (Homo sapiens), P10636 | recombinant tau K18 P301L (four-repeat tau fragment), heparin-induced fibrillization, ThT fluorescence | 270,000 tested, 2.1% active; also: nearly all actives have a fitted effect of over 55% in size
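Heparin-induced (20 uM) aggregation of recombinant human K18 P301L tau, 15 uM unlabeled with 0.24 uM labeled, pH 7 acetate buffer, 6 hr at 37 C with compound. Fibrils quantified by 30 uM ThT fluorescence after 1 hr ambient incubation.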
PLK1 PBD inh: qHTS for Inhibitors of PLK1-PDB (polo-like kinase 1 - polo-box domain): Primary Screen; Plk1 PBD binding of FITC phosphopeptide, fluorescence polarization; Serine/threonine-protein kinase PLK1 (Homo sapiens), P53350; Potency, µM, without a hit: max response, negative = inhibition, most hits filed as inhibitors; 360,000 tested, 2.8% active; also: series mostly up to about 57 µM; nearly all actives have a fitted effect of over 65% in size
Numbers without * were called inactive; ? = inconclusive; . = no result given; [ ] = another dose, or the depositor's remark. Calls follow the shape of the dose curve; as a rule, active = well fitted curve in the direction sought with a large enough effect; inconclusive = small, poorly fitted or top-dose-only effect, or another doubt; inactive = no such curve, though single readings can be large; an effect the other way counts as inactive or inconclusive. Unless noted, % is scaled to controls: 0 for no effect and ±100 for the full control effect; potency is read from the fitted curve at half-maximal effect.

SMILES | Tau FP inhib | Tau fluor cs | Sfp inh | VDR inhibitor | Tau fibril ThT | PLK1 PBD inh
Cn1cc(Cl)c(C(=O)Nc2nc3ccccc3s2)n1 | 9.8% | -3.1% | 20.7% | -9.6% | -0.6% | -3.9%
Cc1ccc(OCCNc2ccc(C(F)(F)F)cc2[N+](=O)[O-])cc1 | ? | -11.6% | 14.4% | -1.2% | ? | -5.4%
CCOc1ccc(NC(=O)CSc2nccn2-c2cccc(C)c2C)cc1 | 1.6% | -19.5% | . | 4.7% | -14.6% | .
COc1cccc(-n2c(SCC(=O)Nc3cc(C)on3)nc3c([nH]c4ccccc43)c2=O)c1 | 1.3% | 2.3% | 25.1µM* | -13.1% | 8.4% | -2.8%
COc1ccccc1-n1c(CNC(=O)c2ccco2)nnc1SCC(=O)Nc1cc(C)ccc1C | -5.8% | -2.3% | 6.9% | -27.0% | -4.5% | 2.99µM*
CCCCCCCCc1nc(=S)[nH][nH]1 | -3.3% | -5.9% | 20µM* | -1.9% | -7.7% | ?
CCC1(C)Cc2sc3c(=O)[nH]c(=S)[nH]c3c2CO1 (stereo not given) | -4.4% | -12.5% | ? | -16.3% | -10.0% | 10.6µM*
O=C(COC(=O)Cn1cc(C(F)(F)F)ccc1=O)NCc1ccccc1 | . | . | . | 9.0% | . | -8.2%
O=C(CN1CCCCC1)Nc1nnc(-c2ccc([N+](=O)[O-])cc2)s1 | -2.2% | -15.3% | 4.1% | 9.1% | 12.6µM* | -23.0%
COc1cccc2c1C(=O)c1c(O)c3c(c(O)c1C2=O)C[C@@](O)(C(=O)CO)C[C@@H]3OC1C[C@@H](N)[C@H](O)[C@H](C)O1 (stereo not given in full) | 25.1µM* | 8.6% | ? | 1.3% | 5.01µM* | .
CCOC(=O)c1ccc(NC(=O)c2cn(-c3ccccc3)nc2-c2ccncc2)cc1 | 28.2µM* | ? | 1.3% | 23.9% | -4.3% | -0.3%
CCOc1cc(/C=C2/C(=N)N3C(=NC2=O)SN=C3S(C)(=O)=O)ccc1OS(=O)(=O)c1ccccc1 | . | . | -5.2% | 25.1µM* | . | 15µM*
COc1ccc(-c2cn[nH]c2-c2ccc(OCC(=O)NN)cc2O)cc1 | . | . | 18.7% | -6.7% | . | -1.3%
COc1ccc(N2CC(C(=O)OCC(=O)c3ccc(C)cc3)CC2=O)cc1 (stereo not given) | 3.5% | -7.3% | 4.0% | -3.7% | ? | -11.0%
COC(=O)CCC(=O)Nc1ccc(C)cc1OC(=O)CCC(=O)OC | ? | -16.1% | 79.4µM* | 3.9% | ? | -17.6%
O=C(CN1CCN(S(=O)(=O)c2ccc(F)c(Cl)c2)CC1)N1CCNC1=O | . | . | . | -15.8% | . | -10.1%
CCC(=O)N1CCCc2cc(S(=O)(=O)N3CCC(C(=O)Nc4ccccc4CC)CC3)ccc21 | -2.1% | -7.8% | . | -5.1% | ? | .
CCn1c(=O)cc(SCC(=O)NCc2ccccc2OC)c2ccccc21 | -2.7% | -11.4% | . | 9.6% | -6.8% | .
COc1ccccc1/C=C/C(=O)Nc1ccc(N2CCOCC2)cc1 | 6.0% | ? | -5.7% | -9.6% | 2.51µM* | -3.9%
Cc1c(Cc2ccc3c(c2)OCO3)sc(NC(=O)C2CC2)c1C(N)=O | ? | ? | 20µM* | 50.1µM* | . | 3.77µM*
Cc1oc2c(c1C(=O)Nc1ccc(Cl)cc1F)C1=NCCN1C=N2 | -12.0% | -9.5% | . | 11.1% | ? | .
c1ccc2c(c1)nnn2Cc1nnc2sc(-c3ccncc3)nn12 | 4.2% | -7.7% | 39.8µM* | -12.5% | -21.0% | 31.6µM*
C[C@@H]1CN([C@@H](C)CO)S(=O)(=O)c2ccc(Br)cc2O[C@H]1CN(C)C(=O)c1ccccc1 | . | . | . | . | . | -7.1%
CC1=CN2C(=N)/C(=C/c3ccc(C)o3)C(=O)N=C2S1 | 2.4% | -11.1% | -2.0% | -6.8% | ? | 2.9%
COc1ccc(OC)c(NC(=O)Nc2cccc(OCc3cc(=O)n4cc(C)ccc4n3)c2)c1 | ? | 12.6µM*[quencher] | . | -2.2% | ? | .
